# Reference: PubChem BioAssay
# The source made the active and inactive calls. Unless noted, how the calls were made is not given here.
# What was measured:
# [1] = tested on: Neuropilin-2 / VEGF-C interaction (human); test: inhibitors of NRP2–VEGF-C binding, biochemical, microplate binding format, z-score (AID 743281); conditions: microplate NRP2/VEGF-C binding assay; stronger effect = lower value
# [2] = modulation of C. elegans fzo-1 (AID 1259413);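 further: fzo-1 mutant C. elegans worms in liquid wells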; conditions: C. elegans fzo-1 modulator screen, mean read-out; stronger effect = higher value
# [3] = differential killing of epithelial or mesenchymal cells, primary screen, imaging, PC-3E GFP, TEM4-18 mCherry, co-culture (AID 1345086;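 active means compounds killing one labelled cell type while sparing the other, by normalised counts and ratio limits, not self-fluorescent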;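 on all read-outs here: cells exposed to compound for 72 h before imaging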;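 on red/green cell ratio (normalised): normalised mesenchymal count divided by normalised epithelial count so high means epithelial killing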); conditions: imaging cell counts, at 1 µM; for red/green cell ratio (normalised): actives lie on both sides, counts scaled to control wells, 1 = unselective
# [4] = liver-stage malaria parasite growth inhibition, primary screen, cell-based, HepG2, luciferase luminescence, HepG2 viability (AID 624349; in the data active means parasite load remaining mostly below about 12%, no sharp cut-off; inactive means mostly above about 10%;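 further: 100% = mean of DMSO negative control wells on the same plate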); conditions: P. berghei liver stage in HepG2, luciferase luminescence, concentration not given here; parasite load remaining: stronger effect = lower value; viability: measured here: HepG2 viability without parasites
# [5] = Cy5 fluorescence interference with SSB-bound oligo, artefact control for HCV NS3 helicase inhibitor project, biochemical, NIH Clinical Collection, E. coli SSB (AID 743268)
# [6] = tested on: Hepatitis C virus NS3 helicase; test: HCV NS3 helicase inhibitors, primary screen, biochemical, fluorescence polarization, NIH Clinical Collection (AID 743270); conditions: NS3 helicase binding to Cy5-dT15 DNA, stronger effect = higher value, concentration not given here
# [7] = target: Single-stranded DNA-binding protein (Escherichia coli (strain K12)) (UniProt P0AGE0); test: E. coli SSB displacement from DNA, counter-screen for HCV NS3 helicase inhibitor project, biochemical, fluorescence polarization, NIH Clinical Collection (AID 743271; in the data active means inhibition above about 28%); conditions: stronger effect = higher value, concentration not given here
# [8] = fluorescence interference in NS3h assay format, artefact control for HCV NS3 helicase inhibitor project, biochemical, NIH Clinical Collection (AID 743272); conditions: fluorescence interference counterscreen, stronger effect = lower value;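 further: HCV NS3 helicase with a Cy5 labelled single stranded DNA probe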
# [9] = measured here: epithelial PC-3E GFP cell survival
# [10] = measured here: mesenchymal TEM4-18 mCherry cell survival
compound,measurement,setting,value
CC[C@H]1OC(=O)[C@H](C)C(=O)[C@H](C)[C@@H](O[C@@H]2O[C@H](C)C[C@H](N(C)C)[C@H]2O)[C@](C)(OC)C[C@@H](C)C(=O)[C@H](C)[C@@H]2N(CCCCn3cnc(-c4cccnc4)c3)C(=O)OC21C (some centres not stated),outcome,[1],inactive
same,mean signal,[2],205 (inactive)
CO[C@H]1C=CO[C@@]2(C)Oc3c(C)c(O)c4c(O)c(c5c(nc6cc(C)ccn65)c4c3C2=O)NC(=O)/C(C)=C\C=C[C@H](C)[C@H](O)[C@@H](C)[C@@H](O)[C@@H](C)[C@H](OC(C)=O)[C@@H]1C,outcome,[1],inactive
same,mean signal,[2],289 (inactive)
C#C[C@]1(O)CC[C@H]2[C@@H]3CCc4cc(OC)ccc4[C@H]3CCC21C (some centres not stated),outcome,[1],inactive
same,mean signal,[2],241 (inactive)
CC(C)CCCC(C)C1CCC2C3CC[C@H]4CC(=O)CC[C@]4(C)C3CC[C@]12C (some centres not stated),red/green cell ratio (normalised),[3],0.94 (inactive)
same,normalised cell number,[3]; [9],1.04
same,normalised cell number,[3]; [10],0.97
OC[C@H]1O[C@@H](n2cnc3c(N[C@H]4CCC[C@@H]4O)ncnc32)[C@@H](O)C1O (some centres not stated),parasite load remaining,[4],54.4% (inactive)
same,viability,[4],67.3%
same,fluorescence ratio,[5],1.01 (inactive)
same,inhibition,[6],-1.09% (inactive)
same,inhibition,[7],-2.76% (inactive)
same,fluorescence ratio,[8],0.98 (inactive)
same,z-score,[1],-0.495 (inactive)
same,mean signal,[2],261 (inactive)
CC(=O)OC1C([N+]2(C)CCCCC2)C[C@H]2C3CC[C@H]4C[C@H](OC(C)=O)C([N+]5(C)CCCCC5)CC4(C)[C@H]3CCC12C (some centres not stated),parasite load remaining,[4],86.3% (inactive)
same,viability,[4],68.8%
same,fluorescence ratio,[5],0.94 (inactive)
same,inhibition,[6],-0.4% (inactive)
same,inhibition,[7],11.4% (inactive)
same,fluorescence ratio,[8],0.71 (active)
same,outcome,[1],inactive
same,mean signal,[2],283 (inactive)
CC(=O)O[C@H]1C[C@@H]2CC[C@@H]3[C@H](CCC4(C)[C@H]3C[C@H]([N+]3(C)CCCCC3)[C@@H]4OC(C)=O)C2(C)C[C@@H]1N1CCCCC1 (some centres not stated),outcome,[1],inactive
same,mean signal,[2],285 (inactive)
C#C[C@]1(O)CC[C@H]2[C@@H]3CCC4=CC(=O)CC[C@@H]4[C@H]3CCC21CC (some centres not stated),outcome,[1],inactive
same,mean signal,[2],225 (inactive)
C=C1/C(=C\C=C2/CCCC3(C)[C@@H]([C@H](C)/C=C/[C@@H](O)C4CC4)CC[C@@H]23)C[C@@H](O)C[C@@H]1O (some centres not stated),outcome,[1],inactive
same,mean signal,[2],277 (inactive)
N[C@@H](C(=O)N[C@@H]1C(=O)N2C(C(=O)O)=C(CSC3CNNN3)CS[C@H]12)c1ccc(O)cc1 (some centres not stated) (tested in a mixture with another compound),outcome,[1],inactive
same,mean signal,[2],239 (inactive)
C=C1/C(=C\C=C2/CCCC3(C)[C@@H]([C@H](C)CCCC(C)(C)O)CC[C@@H]23)C[C@@H](O)C[C@@H]1O (some centres not stated),outcome,[1],inactive
same,mean signal,[2],260 (inactive)
COc1cc(OC)c2c(O)c(C(C)=O)c(C)cc2c1,red/green cell ratio (normalised),[3],1.01 (inactive)
same,normalised cell number,[3]; [9],1.08
same,normalised cell number,[3]; [10],1.09
CO[C@H]1C=CO[C@@]2(C)Oc3c(C)c(O)c4c(O)c(c(/C=N/N5CCN(C6CCCC6)CC5)c(O)c4c3C2=O)NC(=O)/C(C)=C\C=C[C@H](C)[C@H](O)[C@@H](C)[C@@H](O)[C@@H](C)[C@H](OC(C)=O)[C@@H]1C,outcome,[1],inactive
same,mean signal,[2],288 (inactive)
C[C@@H]1C[C@H]2[C@@H]3C[C@H](F)C4=CC(=O)C(Cl)=CC4(C)[C@@]3(F)[C@@H](O)CC2(C)[C@@]1(O)C(=O)CO (some centres not stated),outcome,[1],inactive
same,mean signal,[2],273 (inactive)
OC[C@H]1O[C@@](CO)(O[C@@H]2O[C@H](CO)[C@@H](O)[C@H](O)[C@H]2O)[C@@H](O[C@@H]2O[C@H](CO)[C@@H](O)[C@H](O)[C@H]2O)[C@@H]1O,red/green cell ratio (normalised),[3],0.9 (inactive)
same,normalised cell number,[3]; [9],1.13
same,normalised cell number,[3]; [10],1.01
COc1cc(-c2coc3cc(O)c(OC)c(O)c3c2=O)cc(O)c1OC,red/green cell ratio (normalised),[3],0.95 (inactive)
same,normalised cell number,[3]; [9],1.03
same,normalised cell number,[3]; [10],0.98
CC(=O)OC12CO[C@@H]1C[C@H](O)[C@@]1(C)C(=O)[C@H](O)C3=C(C)[C@@H](OC(=O)[C@H](O)[C@@H](NC(=O)OC(C)(C)C)c4ccccc4)CC(O)([C@@H](OC(=O)c4ccccc4)[C@H]21)C3(C)C (some centres not stated),outcome,[1],inactive
same,mean signal,[2],256 (inactive)
C#C[C@]1(O)CC[C@H]2[C@@H]3[C@H](C)CC4=C(CCC(=O)C4)[C@H]3CCC21C (some centres not stated),outcome,[1],inactive
same,mean signal,[2],249 (inactive)
C=CC[C@@H]1/C=C(\C)C[C@H](C)C[C@H](OC)[C@H]2OC(O)(C(=O)C(=O)N3CCCC[C@H]3C(=O)O[C@H](/C(C)=C/[C@@H]3CC[C@@H](O)[C@H](OC)C3)[C@H](C)[C@@H](O)CC1=O)[C@H](C)C[C@@H]2OC,outcome,[1],inactive
same,mean signal,[2],274 (inactive)
C#C[C@]1(O)CC[C@H]2[C@@H]3CCc4cc(O)ccc4[C@H]3CCC21C (some centres not stated),outcome,[1],inactive
same,mean signal,[2],242 (inactive)
CC(=O)O[C@]1(C(C)=O)CC[C@H]2[C@@H]3C=C(C)C4=CC(=O)CCC4(C)[C@H]3CCC21C (some centres not stated),outcome,[1],inactive
same,mean signal,[2],261 (inactive)
C[C@H](CCC(=O)NCC(=O)O)[C@H]1CCC2C3C(C[C@H](O)[C@@]21C)[C@@]1(C)CC[C@@H](O)CC1C[C@H]3O (some centres not stated),red/green cell ratio (normalised),[3],1.13 (inactive)
same,normalised cell number,[3]; [9],0.89
same,normalised cell number,[3]; [10],1.01
CC(=O)[C@H]1CC[C@H]2[C@@H]3CCC4=CC(=O)CCC4(C)[C@H]3CCC12C (some centres not stated),outcome,[1],inactive
same,mean signal,[2],279 (inactive)
O=C1N[C@H](C(=O)O)CS1,parasite load remaining,[4],95.8% (inactive)
same,viability,[4],70.6%
same,fluorescence ratio,[5],1.02 (inactive)
same,inhibition,[6],-3.56% (inactive)
same,inhibition,[7],-3.18% (inactive)
same,fluorescence ratio,[8],0.96 (inactive)
same,z-score,[1],-0.587 (inactive)
same,mean signal,[2],242 (inactive)
CC12CC[C@@H]3c4ccc(OS(=O)(=O)O)cc4CC[C@H]3[C@@H]1CCC2=O (some centres not stated),outcome,[1],inactive
same,mean signal,[2],260 (inactive)
COc1ccc(-c2cc(=O)c3c(O)cc(OC)cc3o2)cc1,red/green cell ratio (normalised),[3],1.15 (inactive)
same,normalised cell number,[3]; [9],1.08
same,normalised cell number,[3]; [10],1.24
CC12CCC(=O)C=C1CC[C@@H]1[C@@H]2[C@@H](O)CC2(C)[C@@H](C(=O)CO)CC[C@@H]12 (some centres not stated),outcome,[1],inactive
same,mean signal,[2],250 (inactive)
O=C(O)CS,red/green cell ratio (normalised),[3],1.05 (inactive)
same,normalised cell number,[3]; [9],1.25
same,normalised cell number,[3]; [10],1.3
CCCCCCCCCCCC[C@H](C(=O)O)[C@@H](C)C(=O)O,red/green cell ratio (normalised),[3],1.15 (inactive)
same,normalised cell number,[3]; [9],0.84
same,normalised cell number,[3]; [10],0.97
CCOC(=O)O[C@]1(C(=O)OCCl)CC[C@H]2[C@@H]3CCC4=CC(=O)C=CC4(C)[C@H]3[C@@H](O)CC21C (some centres not stated),outcome,[1],inactive
same,mean signal,[2],256 (inactive)
CC12CC[C@@H]3c4ccc(O)cc4CC[C@H]3[C@@H]1CC[C@@H]2O (some centres not stated),outcome,[1],inactive
same,mean signal,[2],233 (inactive)
CC(C)(C)NC(=O)[C@H]1CC[C@H]2[C@@H]3CC[C@H]4NC(=O)C=CC4(C)[C@H]3CCC12C (some centres not stated),outcome,[1],inactive
same,mean signal,[2],247 (inactive)
COc1cc(C(=O)O)cc(OC)c1O,red/green cell ratio (normalised),[3],1.08 (inactive)
same,normalised cell number,[3]; [9],1
same,normalised cell number,[3]; [10],1.07
CCCC1=CC(=O)[C@H](O)[C@H]1O,red/green cell ratio (normalised),[3],1.01 (inactive)
same,normalised cell number,[3]; [9],1.02
same,normalised cell number,[3]; [10],1.02
CO[C@H]1CC(O[C@@H]2/C(C)=C/C[C@@H]3C[C@@H](C[C@]4(CC[C@H](C)[C@@H](C5CCCCC5)O4)O3)OC(=O)[C@@H]3C=C(C)/C(=N/O)C4OC/C(=C\C=C\[C@@H]2C)[C@]43O)O[C@@H](C)C1O (some centres not stated),red/green cell ratio (normalised),[3],1.11 (inactive)
same,normalised cell number,[3]; [9],1.23
same,normalised cell number,[3]; [10],1.36
C[C@@H]1[C@H](O)[C@@H](C)/C=C/C=C/C=C/C=C/C=C/C=C/C=C/[C@H](OC2O[C@H](C)[C@@H](O)[C@H](N)[C@@H]2O)C[C@@H]2O[C@](O)(C[C@@H](O)C[C@@H](O)[C@H](O)CC[C@@H](O)C[C@@H](O)CC(=O)O[C@H]1C)C[C@H](O)[C@H]2C(=O)O (some centres not stated),red/green cell ratio (normalised),[3],0.82 (inactive)
same,normalised cell number,[3]; [9],1.26
same,normalised cell number,[3]; [10],1.03
